Test results from PubChem BioAssay AID1159580 (chemical genetic matrix, 2015).
Where “and” joins values, the source holds several entries; their conditions need not be identical. Equal values may be shown once. Out of some 5,500 compounds screened, about 2,000 (36%) were called active. Roughly 18% stayed inconclusive and do not appear here. Rule as the data show it: active = normalized growth mostly below about 0.91 (no sharp cut-off); inconclusive = no clear call, values can overlap the other calls; inactive = mostly above about 0.92. The list shows a part of the results.

Experiment: chemical genetic growth profiling, strain panel (AID 1159580);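 also: tested at 20 µM; growth read once vehicle control cultures reached saturation at 30 °C; 1 = growth at the plate median or of vehicle wells; lower values mean less growth of the strain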
Conditions: S. cerevisiae deletion strains, growth OD

Measured: normalized growth

O=C1N=C(O)CN1/N=C\c1ccc(-c2ccc([N+](=O)[O-])cc2)o1
inactive: locus YAL013W, strain DEP1, stronger effect = lower value 1.01 and 0.985 | locus YAL021C, strain ccr4, stronger effect = lower value 0.948 | locus YAL026C, strain drs2, stronger effect = lower value 0.981 | locus YAL030W, strain snc1, stronger effect = lower value 0.986 | locus YAL040C, strain CLN3, stronger effect = lower value 1.03 | locus YBL061C, strain skt5, stronger effect = lower value 1 | locus YBR009C, strain hhf1, stronger effect = lower value 1 | locus YBR021W, strain FUR4, stronger effect = lower value 1.03 | locus YBR023C, strain chs3, stronger effect = lower value 0.998 | locus YBR171W, strain sec66, stronger effect = lower value 0.98 | locus YBR229C, strain ROT2, stronger effect = lower value 1.01 | locus YBR231C, strain swc5, stronger effect = lower value 0.971 | locus YBR279W, strain paf1, stronger effect = lower value 0.974 | locus YCL011C, strain gbp2, stronger effect = lower value 0.989 | locus YCL016C, strain dcc1, stronger effect = lower value 0.985 | locus YCL029C, strain bik1, stronger effect = lower value 1.04 | locus YCL061C, strain MRC1 (second series), stronger effect = lower value 1.01 | locus YCL061C, strain MRC1, stronger effect = lower value 0.987 | locus YCL069W, strain vba3, stronger effect = lower value 0.974 | locus YCR088W, strain abp1, stronger effect = lower value 0.973 | locus YDL005C, strain med2, stronger effect = lower value 0.973 | locus YDL035C, strain GPR1, stronger effect = lower value 1.03 | locus YDL040C, strain nat1, stronger effect = lower value 0.978 | locus YDL074C, strain BRE1, stronger effect = lower value 1.04 | locus YDL101C, strain DUN1, stronger effect = lower value 1.01 | locus YDL134C, strain PPH21, stronger effect = lower value 1.02 | locus YDL185W, strain tfp1, stronger effect = lower value 1.04 | locus YDL192W, strain arf1, stronger effect = lower value 1.03 | locus YDR001C, strain nth1, stronger effect = lower value 0.977 | locus YDR069C, strain doa4, stronger effect = lower value 0.987 | locus YDR101C, strain arx1, stronger effect = lower value 1.02 | locus YDR137W, strain rgp1, stronger effect = lower value 0.918 | locus YDR150W, strain NUM1, stronger effect = lower value 1.03 and 1 | locus YDR159W, strain sac3, stronger effect = lower value 0.966 | locus YDR162C, strain NBP2, stronger effect = lower value 1.02 | locus YDR195W, strain ref2 0.988 | locus YDR297W, strain sur2, stronger effect = lower value 0.984 | locus YDR318W, strain mcm21, stronger effect = lower value 1.02 | locus YDR334W, strain swr1, stronger effect = lower value 0.949 | locus YDR335W, strain msn5, stronger effect = lower value 0.985 | locus YDR363W, strain ESC2, stronger effect = lower value 0.996 | locus YDR388W, stronger effect = lower value 1.03 | locus YDR392W, strain spt3, stronger effect = lower value 0.942 | locus YDR502C, strain sam2, stronger effect = lower value 1.01 | locus YEL003W, strain gim4, stronger effect = lower value 0.986 | locus YEL037C, strain rad23, stronger effect = lower value 0.974 | locus YEL061C, strain CIN8 (second series), stronger effect = lower value 0.97 | locus YEL061C, strain CIN8, stronger effect = lower value 1.02 | locus YER002W, strain NOP16, stronger effect = lower value 1 | locus YER015W, strain faa2, stronger effect = lower value 0.968 | locus YER016W, strain bim1, stronger effect = lower value 0.99 | locus YER110C, stronger effect = lower value 1.03 | locus YER111C, strain swi4, stronger effect = lower value 0.968 | locus YER155C, strain BEM2 (second series), stronger effect = lower value 0.955 | locus YER155C, strain BEM2, stronger effect = lower value 1.01 | locus YER167W, strain BCK2, stronger effect = lower value 1.03 | locus YFR010W, strain ubp6, stronger effect = lower value 0.984 | locus YGL078C, strain dbp3, stronger effect = lower value 1.04 | locus YGL086W, strain mad1, stronger effect = lower value 1.02 | locus YGL167C, strain pmr1, stronger effect = lower value 0.994 | locus YGL173C, strain kem1, stronger effect = lower value 0.99 | locus YGL227W, strain vid30, stronger effect = lower value 0.986 | locus YGL240W, strain doc1, stronger effect = lower value 0.977 | locus YGL248W, strain PDE1, stronger effect = lower value 1.02 | locus YGL253W, strain hxk2, stronger effect = lower value 0.987 | locus YGR078C, strain PAC10, stronger effect = lower value 1.02 and 1.01 | locus YGR135W, strain pre9, stronger effect = lower value 1.02 | locus YGR229C, strain SMI1, stronger effect = lower value 0.997 | locus YGR252W, strain gcn5, stronger effect = lower value 0.983 | locus YHR013C, strain ard1, stronger effect = lower value 0.992 | locus YHR027C, strain rpn1, stronger effect = lower value 0.992 | locus YHR030C, strain SLT2, stronger effect = lower value 1.02 and 1.01 | locus YHR079C, strain IRE1 (second series), stronger effect = lower value 1.02 | locus YHR079C, strain IRE1, stronger effect = lower value 1.02 | locus YHR094C, strain hxt1, stronger effect = lower value 1.03 | locus YHR129C, strain ARP1, stronger effect = lower value 1.02 | locus YHR142W, strain chs7, stronger effect = lower value 0.986 | locus YHR200W, strain rpn10, stronger effect = lower value 1.02 | locus YIL066C, strain RNR3, stronger effect = lower value 1.02 | locus YIL073C, strain SPO22, stronger effect = lower value 1.06 | locus YIL125W, strain kgd1, stronger effect = lower value 1.03 | locus YIR030C, strain dcg1, stronger effect = lower value 1.03 | locus YJL092W, strain hpr5, stronger effect = lower value 0.979 | locus YJL095W, strain BCK1 (second series), stronger effect = lower value 0.993 | locus YJL095W, strain BCK1, stronger effect = lower value 1.03 and 1.01 | locus YJL115W, strain asf1, stronger effect = lower value 0.976 | locus YJL129C, strain trk1, stronger effect = lower value 0.912 | locus YJL134W, strain LCB3, stronger effect = lower value 1.01 | locus YJL154C, strain vps35, stronger effect = lower value 0.968 | locus YJL164C, strain tpk1, stronger effect = lower value 1.01 | locus YJL166W, strain qcr8, stronger effect = lower value 0.978 | locus YJL168C, strain set2, stronger effect = lower value 1.02 | locus YJL187C, strain SWE1 (second series), stronger effect = lower value 1.02 | locus YJL187C, strain SWE1, stronger effect = lower value 0.986 | locus YJR043C, strain POL32, stronger effect = lower value 1.04 | locus YJR066W, strain TOR1, stronger effect = lower value 0.944
